The source made the active and inactive calls. A call without a number means that no potency is given here. Calls follow the shape of the dose curve; as a rule, active = well fitted curve in the direction sought with a large enough effect in the repeat runs; inconclusive = weak or mixed curves; inactive = flat fitted curve, though single readings scatter.
test: qHTS assay to test for compound auto fluorescence at 460 nm (blue) in HepG2 cells (AID 720687); conditions: autofluorescence 405/460 nm, 1 h; series mostly up to 91.3 µM
Description: U.S. Tox21 Program National Center for Advancing Translational Sciences [NCATS] NIH Chemical Genomics Center [NCGC] U.S. Environmental Protection Agency [EPA] National Institutes of Environmental Health Sciences [NIEHS] National Toxicology Program [NTP] U.S. Food and Drug Administration [FDA] Tox21 Assay Overview: Compound auto fluorescence often interferes with screening of the compound library against various biological targets and signaling pathways. Some of these compounds may have fluorophoric properties. Such properties may interfere with the assay outputs resulting in false positives and/or negatives. To decrease such complications and ensure the compound activities are relevant in terms of biological response, the Tox21 10K compound library was screened for auto fluorescence. From the fluorophores used as reporter signals in our screening assays, the auto fluorescence equivalencies of compounds against three fluorophores have been evaluated: Triamterene, Fluorescein and Rose Bengal sodium for blue, green and red fluorescence, respectively. The fluorescence intensities were measured using Excitation/Emission wavelengths at 405/460nm, 485/535nm and 540/590nm for blue, green and red labels, respectively. This assay includes the blue fluorescence data.
Tox21 Assay Protocol Summary: 2,000 HepG2 cells in 5 uL of culture medium (MEM containing 10% FBS) per well were dispensed into black wall/clear bottom 1536-well plates using a Multidrop Combi Dispenser (ThermoFisher Scientific, Waltham, MA). The assay plates were incubated overnight at 37 C to allow cell attachment to the well bottom, followed by the transfer of 23 nL compound or DMSO vehicle by a pintool work station (Kalypsys , San Diego, CA). After the assay plates were incubated for 1 hr at 37 C and 5% CO2, fluorescence intensities in the assay plates were measured by an Envision (PerkinElmer, Shelton, CT) plate reader using three labels for measuring blue, green and red fluorescence at […] 460, 535 and 590 nm respectively.

SMILES | Potency
Cc1cc(Cl)ccc1N=CN(C)C | inactive
ClC(Cl)=C(Cl)C(Cl)=C(Cl)Cl | inactive
COc1ccc(CO)cc1 | inactive
O=[N+]([O-])c1ccc(Nc2ccccc2)cc1 | inactive
CC1(C)Cc2cccc(O)c2O1 | inactive
CC(C)(c1ccccc1)c1ccc(O)cc1 | inactive
N#Cc1c(Cl)c(Cl)c(Cl)c(C#N)c1Cl | inactive
Oc1ccc(Cl)cc1Cc1ccccc1 | inactive
CC(C)(c1ccccc1)c1ccc(O)c(C(C)(C)c2ccccc2)c1 | inactive
COc1ccc(C=O)cc1OC | inactive
CC(O)CN(CC(C)O)CC(C)O (stereo not given) | inactive
Cc1ccc([N+](=O)[O-])cc1 | inactive
NC(=O)CN1CCCC1=O | inactive
CS(=O)(=O)NC(=O)c1cc(Oc2ccc(C(F)(F)F)cc2Cl)ccc1[N+](=O)[O-] | inactive
N#Cc1nn(-c2c(Cl)cc(C(F)(F)F)cc2Cl)c(N)c1S(=O)C(F)(F)F (stereo not given) | inactive
CC(C)(C#N)N=NC(C)(C)C#N | inactive
COP(=O)(NC(C)=O)SC (stereo not given) | inactive
O=[N+]([O-])/N=C1\NCCN1Cc1ccc(Cl)nc1 | inactive
Clc1cccc(Cl)c1 | inactive
CCOC(=O)c1ccccc1N | inactive

SMILES | Potency
C[N+](C)(C)C | inactive
Brc1ccc(Br)cc1 | inactive
CCOP(=O)(O)OCC (tested in a mixture with another compound) | inactive
COP(=S)(OC)Oc1ccc(S(=O)(=O)N(C)C)cc1 | inactive
ClC(Cl)(Cl)c1ccccc1 | inactive
ClC(Cl)(Cl)Br | inactive
CNC(=O)CSP(=S)(OC)OC | inactive
CN(C)P(=O)(N(C)C)N(C)C | inactive
O=S(=O)(O)C(F)(F)C(F)(F)C(F)(F)C(F)(F)C(F)(F)C(F)(F)C(F)(F)C(F)(F)F | inactive
CCC/C=N/O | inactive
CCOS(=O)(=O)OCC | inactive
N#CCCCCC#N | inactive
CCC(=O)Nc1ccc(Cl)c(Cl)c1 | inactive
CCN(CC)C(=O)C(C)Oc1cccc2ccccc12 (stereo not given) | inactive
[CH3][Sn]([Cl])([Cl])[Cl] | inactive
CC[n+]1c(-c2ccccc2)c2cc(N)ccc2c2ccc(N)cc21 | inactive
ClCc1ccccn1 | inactive
COc1ccc(O)c(C(C)(C)C)c1 | inactive
Clc1cccc(C(Cl)(Cl)Cl)n1 | inactive
CC(C)=CC1C(C(=O)OCN2C(=O)C3=C(CCCC3)C2=O)C1(C)C (stereo not given) | inactive

Source: PubChem BioAssay (Tox21)
